# From PubChem BioAssay AID463173 (ICCB-Longwood Screening Facility, Harvard Medical School, 2010)
# Where “and” joins values, the source holds several entries; their conditions need not be identical. Identical values can stand only once. Screen size: about 52,000 compounds; about 4,300 (8.3%) were called active. No stated cut-off is given here; in the data, active means survival mostly below about 52% (no sharp cut-off); inactive means mostly above about 56%. What follows is part of a selection rich in actives, with near analogues and random picks from the rest. Some compounds were tested as several samples or in several runs, with calls that do not always agree.
# Tested on: DeltatarO mutant
# Experiment: growth inhibition of S. aureus wild type versus tarO mutant, primary screen, teichoic acid synthesis inhibitors, RN4220, OD600 (AID 463173)
# Details: OD600, 18 h, stronger effect = lower value, screened at 18.75 µg/mL (by protocol)
row,SMILES,survival
1,COc1ccc(OC)c(NC(=O)c2cc(=O)c3c(C)cc(C)cc3o2)c1,42% (active)
2,CC(=O)N(Cc1cccnc1)Cc1cc2cc3c(cc2[nH]c1=O)OCCO3,84% (inactive)
3,CCOC(=O)c1ccccc1NC(=O)Cn1c(=O)n(Cc2ccccc2)c(=O)c2c(C)c(C)sc21,84% (active)
4,CCOc1ccccc1C(=O)Nc1cccc(-c2nc3ccccc3s2)c1,41% (active)
5,O=C(Nc1ccc(-c2nc3cc(NC(=O)c4ccccc4F)ccc3o2)cc1)c1ccccc1F,90% (inactive)
6,CCC(Oc1ccccc1-c1nnc(-c2ccccc2)o1)C(=O)Nc1ccc(C(C)=O)cc1 (stereo unspecified),112% (inactive)
7,COc1ccc(/C=C/C(=O)Nc2ccc3nc(N4CCC(C)CC4)cc(C)c3c2)cc1OC,51% (inactive)
8,COc1ccc(-n2ccnc(NCCc3ccccc3)c2=O)cc1OC,102% (inactive)
9,O=C(NCCc1ccccc1Cl)c1ccc2c(c1)nc1n2CCCCC1,80% (inactive)
10,Cc1cccc(C(=O)Nc2sc3c(c2C(=O)NC(C)C)CCCC3)c1,46% (active)
11,Cc1ccc(-n2nc(C(=O)Nc3cccc(C#N)c3)c3c4ccccc4n(C)c3c2=O)cc1,129% (inactive)
12,Cc1ccc2nc(N3CCN(c4ccccc4)CC3)c3nnnn3c2c1,88% (inactive)
13,Cc1ccc(-c2nn(-c3ccccc3)c3[nH]c(=O)c(CNCCN4CCOCC4)cc23)cc1,115% (inactive)
14,COC(=O)c1ccc(NCC(=O)c2ccccc2)cc1,64% (active)
15,COc1ccc(NC(=O)Cn2c(=O)n(-c3cc(C)cc(C)c3)c(=O)c3oc4ccccc4c32)cc1OC,68% (inactive)
16,COc1ccc(NC(=O)CSc2nc(-c3cccs3)cc(C(F)(F)F)n2)cc1Cl,37% (active)
17,O=C(Cn1nc(C(F)(F)F)c2c1CCC2)Nc1ccc(Cl)cc1,54% (inactive)
18,O=C(NCCc1ccccc1)c1cc(-c2cccc(Cl)c2)on1,76% (inactive)
19,CCOC(=O)C(C)Sc1nc(-c2ccccc2)ccc1C#N (stereo unspecified),82% (inactive) and -1% (active)
20,O=C(COc1ccccc1-c1nc(-c2ccccc2)no1)Nc1ccccc1[N+](=O)[O-],31% (active)
21,N#Cc1cc(-c2ccc(Cl)cc2)no1,97% (inactive)
22,COc1ccccc1N1CCN(C(=O)Cn2ncc3ccsc3c2=O)CC1,114% (inactive)
23,COCCNC(=O)c1cc2n(n1)CCCN(Cc1ccc(C)cc1)C2=O,78% (inactive)

row,SMILES,survival
1,COc1ccc(-c2nnc(SCC(=O)Nc3cccc(C(F)(F)F)c3)nc2-c2ccc(OC)cc2)cc1,87% (inactive)
2,COc1nc(Nc2ccc(C)cc2)nc(NC2CCCC2)n1,81% (inactive)
3,COc1ccc(N=C2SCC(=O)N2C)cc1,76% (inactive)
4,CCCN1C(=O)C(Cc2nc3ccccc3c(=O)n2CC)c2cc(Br)ccc21 (stereo unspecified),34% (active)
5,Cc1cc(-c2ccc(C)c(S(=O)(=O)N(C(C)C)C3CCCCC3)c2)on1,88% (inactive)
6,CCc1ccc(NC(=O)c2cnn3c(C(F)F)cc(C)nc23)cc1,96% (inactive)
7,Cc1ccc(S(=O)(=O)Cc2ccc(C(=O)NCCc3ccc(Cl)cc3)o2)cc1,56% (inactive)
8,CCc1c(C)nc2cc(-c3cc(OC)cc(OC)c3)nn2c1NCCCN(CC)CC,113% (inactive)
9,COC(=O)c1c(SC)nc2ccccc2c1OCc1ccccc1C,105% (inactive)
10,Cc1ccccc1OCCSc1nnc(-c2cccs2)o1,106% (inactive)
11,O=C(CSc1nnc(-c2ccccc2)o1)Nc1ccccc1,82% (inactive)
12,COc1ccc(N2CCN(C(=O)c3cccc4ccccc34)CC2)cc1,66% (inactive)
13,COc1ccc(NC(=O)CSc2nc3c(oc4ccccc43)c(=O)n2-c2ccccc2)cc1OC,63% (inactive)
14,Cc1nnc(N2CCC(C(=O)N3CCCCC3)CC2)c2nn(-c3ccc(Cl)cc3)c(C)c12,95% (inactive)
15,O=C(COc1ccc(S(=O)(=O)N2CCCC2)cc1)N1CCCC1,91% (inactive)
16,O=C(NCCc1ccccc1)c1ccc(CSc2nc3ccncc3n2Cc2ccccc2)cc1,73% (inactive)
17,O=C(CCc1nc2cccnc2n1Cc1ccccc1)NCc1cccc(Cl)c1,51% (active)
18,N#Cc1ccc(NC(=O)C2Cc3ccccc3CN2S(=O)(=O)c2ccc(F)cc2)cc1 (stereo unspecified),54% (inactive)
19,O=C(Nc1cccc(Cl)c1N1CCOCC1)c1ccco1,90% (inactive)
20,CCn1c(=O)cc(OCC(=O)Nc2cc(Cl)c(OC)cc2OC)c2ccccc21,69% (inactive)
21,N#C/C(=C/c1ccc(N2CCCCC2)o1)C(=O)NCCc1c[nH]c2ccccc12,76% (inactive)
22,COc1ccc(CNC(=O)c2cccn2-c2nnc(N3CCCC3)s2)c(OC)c1,91% (inactive)
23,CC(C)Nc1nc(Cl)nc(NNC(=O)C(C)Oc2ccccc2)n1 (stereo unspecified),93% (inactive)
